For 15 compounds, inhibition results are on record in PubChem BioAssay.

A number with no mark means an inactive call. Activity calls are given as the source filed them. Cut-off read from the data, not from the text of the source, unless noted: active = inhibition above about 28%; inactive = the rest.

For experiment [1], the target named is Nuclear receptor coactivator 3 (Homo sapiens) (UniProt Q9Y6Q9). Description: SRC3 coactivator transcriptional activity inhibitors, confirmation, cell-based, luminescence, quadruplicate (AID 588792;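 active = mean inhibition over 43.08%, the solvent-only control mean plus 3 SD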;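 note: 0% = DMSO treated cells and 100% = gossypol at 36 µM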). The note with it: HEK293 GAL4-SRC3 luciferase reporter, at 3.6 µM, active compounds read high. (In general: A reporter such as luciferase makes a cellular process visible.)

Experiment [2] concerns transactivating tegument protein VP16 (Human herpesvirus 1), Gal4-VP16 luciferase reporter. Description: VP16 transactivation inhibitors, counter-screen for SRC3 inhibitor project, cell-based, luminescence, high throughput (AID 588794; in the data active = inhibition above about 30%). The note with it: mammalian cells, VP16-driven luciferase reporter luminescence; at 3.6 µM; active compounds read high.
The target of experiment [3] is Nuclear receptor coactivator 1 (Homo sapiens) (UniProt Q15788). As to the kind of experiment: SRC1 coactivator transcriptional activity inhibitors, confirmation, cell-based, luminescence, quadruplicate (AID 588820;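 active = mean inhibition above 46.68%, the untreated control wells mean plus 3 SD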;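 note: 0% = DMSO wells and 100% = gossypol 36 µM treated wells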). The note with it: HEK293 GAL4-SRC1 luciferase reporter, at 3.6 µM, active compounds read high.
The nature of experiment [4]: VP16 transactivation inhibitors, counter-screen for SRC1 inhibitor project, cell-based, luminescence, high throughput (AID 588824; in the data active = inhibition above about 25%). The conditions noted are these: cell-based VP16 transactivation luciferase luminescence; at 3.6 µM; active compounds read high. In general terms: Counterscreens check selectivity or assay interference.
A short description of experiment [5]: StAR promoter reporter inhibitors, counter-screen for LRH-1 inverse agonist project, cell-based, luminescence, high throughput (AID 651611). The note with it: StAR promoter luciferase reporter counterscreen, at 3.6 µM, active compounds read high.
In experiment [6] the target is Nuclear receptor subfamily 5 group A member 2 (Homo sapiens) (UniProt O00482). Description: LRH-1 (NR5A2) inverse agonists, retest, confirmation, cell-based, luminescence (AID 651613; in the data active = inhibition above about 42%;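 note: HEK293T cells co-transfected with LRH-1 and StAR promoter luciferase reporter; 0% = vehicle wells and 100% = parental cells lacking receptor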). The conditions noted are these: cell-based LRH-1 luciferase reporter, inverse agonism; at 3.6 µM; active compounds read high.
Experiment [7] addresses Steroidogenic factor 1 (Homo sapiens) (UniProt Q13285). Description: SF1 (NR5A1) inverse agonists, counter-screen for LRH-1 inverse agonist project, cell-based, luminescence, high throughput (AID 651614; in the data active = inhibition above about 44%;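 note: cells cotransfected with StAR promoter reporter and SF1 expression vector; 0% = vehicle on cells with receptor and 100% = vehicle on cells lacking receptor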). The conditions noted are these: cell-based SF1 luciferase reporter, at 3.6 µM, active compounds read high.
Experiment [8] is described as follows: VP16 transactivation reporter inhibitors, counter-screen for LRH-1 inverse agonist project, cell-based, luminescence, high throughput (AID 651615; in the data active = inhibition above about 33%). The conditions noted are these: Gal4-VP16 luciferase reporter cells, at 3.6 µM, active compounds read high.
The test system of experiment [9] is transactivating tegument protein VP16 (Human herpesvirus 1). As to the kind of experiment: VP16 transactivation reporter inhibitors, counter-screen for SRC2 inhibitor project, cell-based, luminescence, single concentration (AID 652007; in the data active = inhibition above about 36%). The note with it: cell-based VP16 transactivation luciferase reporter, at 8.9 µM, active compounds read high.
In experiment [10] the target is Nuclear receptor coactivator 2 (Homo sapiens) (UniProt Q15596). Description: SRC2 coactivator transcriptional activity inhibitors, confirmation, cell-based, luminescence, HEK293, triplicate (AID 652008;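 active = mean inhibition above 46.5%, the solvent-only control mean plus 3 SD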;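 note: 0% = DMSO-treated cells and 100% = Gossypol at 36 µM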). The note with it: HEK293 GAL4-SRC2 luciferase reporter, at 8.9 µM, active compounds read high.
Sequence of Nuclear receptor coactivator 2 (Homo sapiens) (Q15596 whole entry, looked up, the tested form may be a part): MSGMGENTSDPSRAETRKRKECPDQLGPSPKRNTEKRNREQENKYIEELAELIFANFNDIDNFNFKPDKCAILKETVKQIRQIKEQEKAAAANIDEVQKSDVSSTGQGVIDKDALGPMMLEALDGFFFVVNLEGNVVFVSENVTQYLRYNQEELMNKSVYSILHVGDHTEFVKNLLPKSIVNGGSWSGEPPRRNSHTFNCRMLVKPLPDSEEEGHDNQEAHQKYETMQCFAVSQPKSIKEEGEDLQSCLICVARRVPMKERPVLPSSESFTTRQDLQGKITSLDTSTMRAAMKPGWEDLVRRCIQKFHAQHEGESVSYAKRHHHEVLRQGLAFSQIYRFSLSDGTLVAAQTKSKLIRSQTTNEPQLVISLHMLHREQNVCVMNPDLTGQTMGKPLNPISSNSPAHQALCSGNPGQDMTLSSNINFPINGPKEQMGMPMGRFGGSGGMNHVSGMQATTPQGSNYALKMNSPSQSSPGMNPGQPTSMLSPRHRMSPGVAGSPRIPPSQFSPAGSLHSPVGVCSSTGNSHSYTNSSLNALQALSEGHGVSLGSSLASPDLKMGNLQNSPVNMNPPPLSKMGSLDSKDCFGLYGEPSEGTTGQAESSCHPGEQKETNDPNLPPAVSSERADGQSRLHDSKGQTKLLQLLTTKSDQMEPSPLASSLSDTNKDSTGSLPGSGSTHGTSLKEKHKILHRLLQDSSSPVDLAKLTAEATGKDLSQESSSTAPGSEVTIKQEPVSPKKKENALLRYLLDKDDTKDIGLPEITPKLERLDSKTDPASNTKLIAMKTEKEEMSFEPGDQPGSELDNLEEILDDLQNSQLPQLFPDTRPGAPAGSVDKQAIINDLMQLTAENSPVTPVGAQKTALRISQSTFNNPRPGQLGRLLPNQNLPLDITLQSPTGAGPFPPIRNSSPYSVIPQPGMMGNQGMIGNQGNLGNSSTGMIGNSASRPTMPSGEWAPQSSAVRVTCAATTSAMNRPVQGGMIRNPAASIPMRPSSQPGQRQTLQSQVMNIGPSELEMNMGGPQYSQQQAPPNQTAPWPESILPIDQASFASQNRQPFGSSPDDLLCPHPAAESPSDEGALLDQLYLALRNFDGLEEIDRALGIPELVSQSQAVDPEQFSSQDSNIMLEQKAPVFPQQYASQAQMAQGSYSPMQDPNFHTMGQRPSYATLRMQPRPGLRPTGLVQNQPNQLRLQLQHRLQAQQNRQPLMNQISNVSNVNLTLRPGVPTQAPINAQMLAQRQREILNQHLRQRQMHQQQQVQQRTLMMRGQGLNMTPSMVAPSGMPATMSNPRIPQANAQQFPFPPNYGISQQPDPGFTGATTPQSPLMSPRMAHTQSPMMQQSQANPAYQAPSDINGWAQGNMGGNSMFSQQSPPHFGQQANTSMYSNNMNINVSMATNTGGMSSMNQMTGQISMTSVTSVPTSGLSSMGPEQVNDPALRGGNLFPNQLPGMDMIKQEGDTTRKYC

Sequence of Nuclear receptor subfamily 5 group A member 2 (Homo sapiens) (O00482 whole entry, looked up): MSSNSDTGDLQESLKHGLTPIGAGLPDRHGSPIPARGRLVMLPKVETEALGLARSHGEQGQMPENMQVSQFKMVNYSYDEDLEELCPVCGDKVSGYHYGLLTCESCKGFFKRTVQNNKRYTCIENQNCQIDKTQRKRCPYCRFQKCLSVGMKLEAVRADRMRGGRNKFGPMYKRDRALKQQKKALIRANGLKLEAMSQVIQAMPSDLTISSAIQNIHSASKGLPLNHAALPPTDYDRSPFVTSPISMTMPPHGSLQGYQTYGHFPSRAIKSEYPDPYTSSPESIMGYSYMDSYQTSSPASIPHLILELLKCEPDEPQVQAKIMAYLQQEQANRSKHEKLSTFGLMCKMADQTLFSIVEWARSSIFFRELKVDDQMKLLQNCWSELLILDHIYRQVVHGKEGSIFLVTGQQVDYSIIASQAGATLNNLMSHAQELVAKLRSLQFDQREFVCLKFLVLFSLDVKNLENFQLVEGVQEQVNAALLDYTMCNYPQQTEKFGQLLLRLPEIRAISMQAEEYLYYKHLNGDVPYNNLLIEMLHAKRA
Sequence of Nuclear receptor coactivator 1 (Homo sapiens) (Q15788 whole entry, looked up, the tested form may be a part): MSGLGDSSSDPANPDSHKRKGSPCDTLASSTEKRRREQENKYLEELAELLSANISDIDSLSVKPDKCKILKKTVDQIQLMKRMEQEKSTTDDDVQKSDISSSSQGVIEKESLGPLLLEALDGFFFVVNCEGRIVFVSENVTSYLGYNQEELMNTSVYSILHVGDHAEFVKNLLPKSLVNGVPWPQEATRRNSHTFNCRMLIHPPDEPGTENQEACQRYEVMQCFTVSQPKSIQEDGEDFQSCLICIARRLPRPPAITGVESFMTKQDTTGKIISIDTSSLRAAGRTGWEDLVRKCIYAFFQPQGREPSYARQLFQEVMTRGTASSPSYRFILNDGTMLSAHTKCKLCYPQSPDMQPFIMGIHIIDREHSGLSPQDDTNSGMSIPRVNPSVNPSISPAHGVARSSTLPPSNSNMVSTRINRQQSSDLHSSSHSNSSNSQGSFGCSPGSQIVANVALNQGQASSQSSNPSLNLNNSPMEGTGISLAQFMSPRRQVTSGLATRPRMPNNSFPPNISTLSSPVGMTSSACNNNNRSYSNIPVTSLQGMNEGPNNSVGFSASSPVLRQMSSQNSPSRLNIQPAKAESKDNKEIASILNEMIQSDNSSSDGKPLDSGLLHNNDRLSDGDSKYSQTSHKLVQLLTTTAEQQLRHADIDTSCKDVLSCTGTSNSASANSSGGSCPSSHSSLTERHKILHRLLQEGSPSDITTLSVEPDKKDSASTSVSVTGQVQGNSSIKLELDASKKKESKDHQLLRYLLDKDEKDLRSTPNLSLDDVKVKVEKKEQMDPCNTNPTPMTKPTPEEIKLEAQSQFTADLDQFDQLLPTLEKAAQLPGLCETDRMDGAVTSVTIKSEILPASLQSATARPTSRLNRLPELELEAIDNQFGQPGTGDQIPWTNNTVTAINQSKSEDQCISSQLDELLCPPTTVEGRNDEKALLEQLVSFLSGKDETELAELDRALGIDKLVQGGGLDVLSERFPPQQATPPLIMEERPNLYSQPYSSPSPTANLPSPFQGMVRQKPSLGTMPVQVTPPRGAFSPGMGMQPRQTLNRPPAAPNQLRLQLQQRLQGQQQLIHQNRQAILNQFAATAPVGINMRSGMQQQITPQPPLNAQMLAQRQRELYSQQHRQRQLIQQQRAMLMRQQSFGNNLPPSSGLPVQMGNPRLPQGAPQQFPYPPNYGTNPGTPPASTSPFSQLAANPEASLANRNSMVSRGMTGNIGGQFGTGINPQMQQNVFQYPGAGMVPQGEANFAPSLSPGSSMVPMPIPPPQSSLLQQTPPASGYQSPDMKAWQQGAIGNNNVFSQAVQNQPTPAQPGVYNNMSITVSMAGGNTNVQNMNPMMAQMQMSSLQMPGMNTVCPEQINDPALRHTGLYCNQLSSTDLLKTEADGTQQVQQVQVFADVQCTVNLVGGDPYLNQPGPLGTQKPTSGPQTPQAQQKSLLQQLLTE
Sequence of Steroidogenic factor 1 (Homo sapiens) (Q13285 whole entry, looked up, the tested form may be a part): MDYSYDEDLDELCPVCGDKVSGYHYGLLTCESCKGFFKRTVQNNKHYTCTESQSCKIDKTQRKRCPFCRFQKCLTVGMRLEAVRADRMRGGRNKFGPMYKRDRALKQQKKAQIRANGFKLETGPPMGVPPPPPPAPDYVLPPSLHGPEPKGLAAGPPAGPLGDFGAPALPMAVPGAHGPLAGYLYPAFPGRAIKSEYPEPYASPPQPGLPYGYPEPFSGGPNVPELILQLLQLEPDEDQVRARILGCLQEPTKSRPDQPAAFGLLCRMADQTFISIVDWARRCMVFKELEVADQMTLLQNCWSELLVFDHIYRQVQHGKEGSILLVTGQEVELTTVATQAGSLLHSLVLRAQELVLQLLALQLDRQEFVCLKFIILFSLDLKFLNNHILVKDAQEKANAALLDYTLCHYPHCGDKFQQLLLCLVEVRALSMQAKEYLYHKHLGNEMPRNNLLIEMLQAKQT

One may read the inhibition as the change of the read-out against control, counted positive when it falls. Turning to `CC(C)(C)C(=O)/C(=C/c1ccc(Cl)cc1)n1cncn1`, the inhibition in experiment [1] was 73.4% (active); in [2], 64.5% (active); in [3] it was 40.2%; in experiment [4], 59.1% (active); in experiment [5] it was 78.4% (active); in [6] it was 70.4% (active). Besides, the inhibition was 77% (active) in experiment [7], 78.9% (active) in experiment [8], 51.1% (active) in [9] and 79.7% (active) in experiment [10].

Turning to `CN(C(=O)COc1ccccc1C(=O)NCCOc1ccccc1)c1ccccc1`, the inhibition in experiment [1] was 20.1%; in experiment [2], 32.4% (active); in experiment [3] it was -24.3%; in experiment [4] it was 32.8% (active); in experiment [5] it was 63.6% (active); in experiment [6] it was 31.8%. Further, the inhibition in experiment [7] was 54.3% (active); in experiment [8], 37.1% (active); in experiment [9] it was 36.4% (active); in [10], 47.3% (active).

Consider `C(=NN1CCCCCC1)c1ccc2ccccc2n1`, for which the inhibition was 88.6% (active) in [1]; 82.8% (active) in experiment [2]; 68.3% (active) in experiment [3]; 72.1% (active) in experiment [4]; 87.8% (active) in [5]; 67% (active) in [6]. Besides, the inhibition was 87% (active) in [7], 70.8% (active) in [8], 92.4% (active) in [9] and 94.9% (active) in [10].

Take `CCOC(=O)c1ccc(NC(=O)c2ccc(C)c(S(=O)(=O)N3CCOCC3)c2)cc1`: the inhibition was 31.4% in experiment [1]; 47.9% (active) in [2]; 3.47% in experiment [3]; 54.1% (active) in experiment [4]; 65.1% (active) in experiment [5]; 50.5% (active) in experiment [6]. Further, the inhibition in [7] is 66.5% (active); in [8], 66% (active); in [9], 47.4% (active); in experiment [10] it was 33.8%.

For `O=C(Nc1nc2ccccc2[nH]1)c1ccccc1F`, the inhibition was 27.6% in experiment [1]; 19.6% in [2]; -26.7% in [3]; 11.2% in [4]; -0.87% in experiment [5]; -32.3% in experiment [6]. Moreover, the inhibition in experiment [7] was 13.5%; in experiment [8], -10.4%; in experiment [9] it was 43.9% (active); in experiment [10] it was 67.2% (active).

With `COc1cccc2c1C(=O)c1c(O)c3c(c(O)c1C2=O)CC(O)(C(=O)CO)CC3OC1CC(N(C)C)C(O)C(C)O1` (stereo not given), the inhibition in experiment [1] was 96.6% (active); in experiment [2], 97% (active); in experiment [3], 85.8% (active); in [4], 96.7% (active); in [5], 85.1% (active); in experiment [6] it was 107% (active). The inhibition in [7] is 96% (active); in [8] it was 96.5% (active); in experiment [9], 36.9% (active); in experiment [10], 57.6% (active).

Regarding `Cc1ccc(Nc2nc(N)nc(CCl)n2)c(C)c1`, the inhibition in [1] was 74% (active); in experiment [2], 32.8% (active); in [3] it was 38.6%; in experiment [4], 28.1% (active); in experiment [5], 20%; in experiment [6], 58.7% (active). Moreover, the inhibition in experiment [7] was 29.4%; in [8] it was 56% (active); in experiment [9], -27.8%; in [10] it was 40.4%.

With `CCC1=C(CC2NCCc3ccccc32)CC2c3cc(OC)c(OC)cc3CCN2C1` (stereo not given), the inhibition in experiment [1] is 90.6% (active); in [2], 84.9% (active); in [3] it was 63.7% (active); in [4] it was 85.7% (active); in experiment [5] it was 87.4% (active); in experiment [6] it was 98.3% (active). Also, the inhibition in experiment [7] was 88.3% (active); in [8], 93.9% (active); in experiment [9] it was 47.1% (active); in experiment [10] it was 52.6% (active).

For the compound `CC(C)c1ccc(-n2c(-c3ccccc3)c[n+]3c2CCc2ccccc2-3)cc1`, the inhibition in [1] was 72.4% (active); in experiment [2] it was 84% (active); in experiment [3] it was 63.6% (active); in [4], 84.4% (active); in [5], 76.3% (active); in [6], 108% (active). Besides, the inhibition in experiment [7] was 91.6% (active); in experiment [8], 90.1% (active); in experiment [9] it was 60.1% (active); in [10] it was 71.4% (active).

Take `O=C(CCl)N(c1ccccc1)C1CCS(=O)(=O)C1` (stereo not given): the inhibition in experiment [1] was 55.4% (active); in experiment [2], 18%; in experiment [3], 22.3%; in experiment [4], 14%; in experiment [5], 50.6% (active); in [6], 71.3% (active). The inhibition was 65.1% (active) in [7], 16.8% in experiment [8], 40.7% (active) in experiment [9] and 57.2% (active) in experiment [10].

With `O=C(CSc1nnc(-c2cccnc2)s1)Nc1ccnc2ccccc12`, the inhibition in [1] is 32.3%; in experiment [2], 46.7% (active); in experiment [3], -3.87%; in [4] it was 51.2% (active); in [5] it was 21%; in experiment [6], 57% (active). In addition, the inhibition was 56.1% (active) in [7], 55.6% (active) in experiment [8], 23.7% in experiment [9] and 35% in [10].

On to `CN=c1scc(-c2ccccc2F)n1/N=C/c1ccc[nH]1`, for which the inhibition was 89% (active) in experiment [1]; 86.5% (active) in experiment [2]; 71.6% (active) in experiment [3]; 75.6% (active) in [4]; 87.2% (active) in experiment [5]; 70.1% (active) in [6]. Further, the inhibition in experiment [7] was 85.6% (active); in [8], 78.1% (active); in experiment [9], 87.7% (active); in [10], 96.1% (active).

Take `C=C1C(=O)[C@]23C[C@H]1CCC2[C@@]1(C)C(C[C@@H]3O)[C@](C)(C(=O)OC)CC[C@@H]1O` (stereo not given in full): the inhibition was 40% in [1]; 24.9% in experiment [2]; -14.1% in experiment [3]; 37.1% (active) in [4]; 43.8% (active) in [5]; 41.3% (active) in experiment [6]. The inhibition in [7] is 42.4%; in [8] it was 49.4% (active); in [9] it was 34.8%; in experiment [10], 49.3% (active).

`CC1CCc2nc(N)c(C#N)c(-c3cccnc3)c2C1` (stereo not given): the inhibition was 66.7% (active) in experiment [1]; 57.9% (active) in experiment [2]; 68.7% (active) in [3]; 58.6% (active) in [4]; 42.3% (active) in experiment [5]; 52.9% (active) in experiment [6]. In addition, the inhibition is 46.1% (active) in [7], 72.9% (active) in [8], 15.6% in experiment [9] and 53.9% (active) in experiment [10].

In the case of `Cc1c(/C(O)=C2/C(=O)C(=O)N(Cc3cccnc3)C2c2ccccn2)cnn1-c1ccccc1` (stereo not given), the inhibition in experiment [1] is 38.2%; in experiment [2] it was 3.13%; in experiment [3], 20.1%; in experiment [4], -13.8%; in [5], 42% (active); in experiment [6], 23.4%. The inhibition in experiment [7] is 36.8%; in [8], 7.05%; in [9], 11.9%; in [10] it was 52.3% (active).
